C diff growth = C. difficile growth inhibition; 86,000 tested, 0.25% active; growth activity, negative = inhibition, % at 16 µg/mL (by protocol); AID 1259249; Clostridium difficile clinical isolate growth, OD600, 24 h; stronger effect = lower value;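 active = mean growth activity at or below -80% and every replicate also at or below -80%; inconclusive = mean at or below -80% but some replicate above -80%; inactive = mean growth activity above -80%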;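 note: 0% = DMSO wells and -100% = levofloxacin 16 µg/mL wells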
T cruzi growth-1 = T. cruzi proliferation inhibition. inhibition, % at 8.34 µM. 77,000 tested, 5.9% active. T. cruzi beta-gal in NIH3T3, GalScreen luminescence, 90 h. AID 624255;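 active = mean inhibition above about 93%, with at least 55% of replicates each passing it, limit read from the data, passing the limit was not always enough; inconclusive = only one of those two conditions holds; inactive = neither condition holds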
Pf Dd2 growth = P. falciparum Dd2 growth inhibition. SYBR Green, 72 h; stronger effect = lower value. activity change, % at 10 µM. 94,000 tested, 2.3% active; in the data active = activity change below about -80%; inconclusive = no clear call, values can overlap the other calls
T cruzi growth-2 = inhibitors of T. cruzi proliferation; shares compounds with T cruzi growth-1; T. cruzi beta-gal in NIH3T3, GalScreen luminescence, 90 h; inhibition, % at 8.35 µM; 5,600 tested, 72% active; AID 651739;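 active = mean replicate inhibition above about 95% and at least 55% of replicates individually reaching it, limit read from the data; inconclusive = only one of the two criteria is met; inactive = neither criterion is met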
T cruzi growth-3 = Trypanosoma cruzi proliferation inhibition | shares compounds with T cruzi growth-1 | T. cruzi beta-gal in NIH3T3, GalScreen luminescence, 90 h | inhibition, % at 2.09 µM | 5,600 tested, 21% active;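 active = mean inhibition above about 95%, with at least 55% of replicates also reaching it, limit read from the data; inconclusive = meets just one of the two conditions; inactive = meets neither condition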;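 note: plate controls were neutral control median for no effect and positive control median for full effect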
NIH3T3 tox = kills mouse NIH/3T3 fibroblasts. shares compounds with T cruzi growth-1. NIH/3T3 viability, CellTiter-Glo ATP luminescence, 90 h. cytotoxicity (signal decrease), % at 8.35 µM. 5,600 tested, 14% active. AID 651742;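 active = mean signal decrease across replicates above about 35% based on untreated-well scatter, with enough replicates individually passing, limit read from the data; inconclusive = no rule stated though some were filed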;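 note: 0% = median of neutral control wells and 100% = median of positive control wells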
NIH3T3 tox 2 = kills mouse NIH/3T3 fibroblasts; shares compounds with T cruzi growth-1; NIH/3T3 viability, CellTiter-Glo ATP luminescence, 90 h; inhibition, % at 24.9 µM; 5,600 tested, 56% active; AID 651744;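 active = mean loss of cell viability signal at or above a set limit, and enough replicates individually reaching it; inconclusive = meets only the mean limit or only the replicate share; inactive = meets neither condition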;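 note: 0% = median of neutral control wells and 100% = median of positive control wells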
* marks the source's active call; other numbers are inactive results. Hits are enriched below; roughly 6.8% of the tested compounds scored in any of these assays.

`O=C(C[C@H]1CC[C@H](NC(=O)C2CCOCC2)[C@H](CO)O1)NCc1ccccc1Cl` gave T cruzi growth-1 -26 and Pf Dd2 growth 0.
Screening CN(C)C(=O)[C@H]1[C@H](CO)[C@H]2Cn3c(ccc(C4=CCCCC4)c3=O)[C@@H]1N2Cc1ccncc1 returned C diff growth 2 and T cruzi growth-1 2.
C[C@H]1CN([C@@H](C)CO)C(=O)c2cccc(NC(=O)CCCCCC(=O)Nc3ccccc3N)c2O[C@H]1CN(C)Cc1ccncc1 was read as C diff growth 2 and Pf Dd2 growth 23.
For O=C(Nc1cc(F)ccc1F)N1CCCCN2[C@H](C1)[C@@H](c1ccc(-c3ccncc3)cc1)[C@@H]2CO the results were C diff growth -1, T cruzi growth-1 94 and Pf Dd2 growth -14.
For COc1ccc(S(=O)(=O)Nc2ccc3c(c2)C(=O)N([C@H](C)CO)C[C@H](C)[C@@H](CN(C)C(=O)NC2CCCCC2)OCCCC[C@H](C)O3)cc1 the results were C diff growth 9, T cruzi growth-1 67 and Pf Dd2 growth -27.
`C[C@H]1CCCCO[C@H](CN(C)Cc2ccc(C(F)(F)F)cc2)[C@@H](C)CN([C@@H](C)CO)C(=O)c2cc(NC(=O)c3ccccc3)ccc2O1` gave C diff growth 19, T cruzi growth-1 74 and Pf Dd2 growth -42.
Screening C[C@@H]1CN([C@H](C)CO)S(=O)(=O)c2ccc(C3=CCCC3)cc2O[C@H]1CN(C)Cc1cccnc1 returned C diff growth 7, T cruzi growth-1 101*, Pf Dd2 growth -8, T cruzi growth-2 93, T cruzi growth-3 76, NIH3T3 tox inconclusive and NIH3T3 tox 2 36*.
Cn1cnc(S(=O)(=O)N2CCCCN3[C@H](C2)[C@H](c2ccc(-c4cccc(F)c4)cc2)[C@@H]3CO)c1 was read as C diff growth 4, T cruzi growth-1 73 and Pf Dd2 growth 25.
CCCNC(=O)N1[C@H](CO)[C@@H](c2ccc(C3=CCCCC3)cc2)[C@@H]1C#N was read as C diff growth -13, T cruzi growth-1 105*, Pf Dd2 growth -27, T cruzi growth-2 90, T cruzi growth-3 64, NIH3T3 tox 6 and NIH3T3 tox 2 20.
COc1ccc(-c2cnc3c(c2)C(=O)N([C@H](C)CO)C[C@@H](C)[C@H](CN(C)S(=O)(=O)c2ccc(OC)cc2)O3)cc1 was read as T cruzi growth-1 84 and Pf Dd2 growth -47.
`O=C(NC1CCCC1)[C@H]1[C@H](CO)[C@H]2Cn3c(ccc(-c4cccnc4)c3=O)[C@H]2N1CC1CC1` gave C diff growth 6, T cruzi growth-1 55 and Pf Dd2 growth -5.
For COc1ccc(S(=O)(=O)Nc2ccc3c(c2)C(=O)N([C@@H](C)CO)C[C@H](C)[C@@H](CN(C)S(=O)(=O)c2c(C)noc2C)OCCCC[C@H](C)O3)cc1 the results were C diff growth -1, T cruzi growth-1 34 and Pf Dd2 growth -34.
`C[C@@H]1CN([C@@H](C)CO)C(=O)c2c(c3ccccc3n2C)-c2ccccc2CO[C@@H]1CN(C)Cc1ccc(O)cc1` gave C diff growth -7 and Pf Dd2 growth -42.
For CCS(=O)(=O)N1CCC2(CC1)CN(Cc1ccc3c(c1)OCO3)[C@@H](CO)c1c2c2ccc(OC)cc2n1C the results were C diff growth -7 and Pf Dd2 growth -41.
Screening C[C@@H]1CCCCO[C@@H](CN(C)Cc2ccccc2)[C@@H](C)CN([C@H](C)CO)C(=O)c2cc(NC(=O)Nc3ccc(C(F)(F)F)cc3)ccc2O1 returned C diff growth 19, T cruzi growth-1 inconclusive, Pf Dd2 growth 32, T cruzi growth-2 89, T cruzi growth-3 115*, NIH3T3 tox 29 and NIH3T3 tox 2 12.
CCCNC(=O)N1[C@H](CO)[C@@H](c2ccccc2)[C@@H]1CNC(=O)c1cccc(F)c1 was read as C diff growth 12, T cruzi growth-1 -4 and Pf Dd2 growth -3.
For COc1ccc2c3c([nH]c2c1)[C@@H](CO)N(C(=O)Nc1ccc(F)cc1)CC31CN(C(=O)Cc2ccccc2)C1 the results were C diff growth 2 and Pf Dd2 growth -10.
COc1ccccc1C#Cc1ccc([C@H]2[C@H](C#N)N(C(=O)C3CCCCC3)[C@H]2CO)cc1 was read as C diff growth 43 and Pf Dd2 growth -57.
CC(C)CC#Cc1ccc2c(c1)O[C@@H](CN(C)C(=O)c1ccncc1)[C@@H](C)CN([C@H](C)CO)S2(=O)=O was read as C diff growth 0, T cruzi growth-1 104*, Pf Dd2 growth -12, T cruzi growth-2 107*, T cruzi growth-3 73, NIH3T3 tox 32 and NIH3T3 tox 2 71*.
C[C@H](CO)N1C[C@H](C)[C@@H](CN(C)Cc2ccc(Oc3ccccc3)cc2)Oc2c(NC(=O)C3CCCCC3)cccc2C1=O was read as T cruzi growth-1 inconclusive, Pf Dd2 growth -35, T cruzi growth-2 104*, T cruzi growth-3 89, NIH3T3 tox -28 and NIH3T3 tox 2 104*.
Screening C[C@H]1CN([C@@H](C)CO)C(=O)c2cc(NC(=O)Nc3cccc4ccccc34)ccc2O[C@@H]1CN(C)Cc1ccc(Oc2ccccc2)cc1 returned C diff growth 3, T cruzi growth-1 125*, Pf Dd2 growth -78, T cruzi growth-2 98*, T cruzi growth-3 102*, NIH3T3 tox 41* and NIH3T3 tox 2 44*.
C[C@H]1CN([C@@H](C)CO)C(=O)c2cc(Br)cnc2O[C@H]1CN(C)C(=O)c1ccccc1F was read as C diff growth 2, T cruzi growth-1 -31 and Pf Dd2 growth 9.
For CC(=O)N1CCCCN2[C@@H](CO)[C@H](c3ccc(-c4ccc(C)cc4)cc3)[C@@H]2C1 the results were C diff growth -3, T cruzi growth-1 120*, Pf Dd2 growth -9, T cruzi growth-2 65, T cruzi growth-3 30, NIH3T3 tox inconclusive and NIH3T3 tox 2 76*.
Screening C[C@@H]1CCCCO[C@H](CN(C)C(=O)Nc2ccc3c(c2)OCO3)[C@H](C)CN([C@@H](C)CO)C(=O)c2cc(NC(=O)Nc3ccc(F)cc3)ccc2O1 returned C diff growth -5, T cruzi growth-1 90 and Pf Dd2 growth -66.
`COc1ccc(S(=O)(=O)Nc2ccc3c(c2)C(=O)N([C@@H](C)CO)C[C@@H](C)[C@@H](CN(C)C(=O)CCCN(C)C)OCCCC[C@@H](C)O3)cc1` gave C diff growth -3, T cruzi growth-1 27 and Pf Dd2 growth 26.

High-throughput results as filed in PubChem BioAssay.
